In PubChem BioAssay (NCATS):
Where “and” joins values, the source holds several entries; their conditions need not be identical. Identical values can stand only once. Inconclusive results are not listed. Where a call stands in place of a potency, no number is given. Calls of active or inactive are those of the source. The call rests on the fitted dose curve; in most records, active means well fitted curve in the direction sought with a large enough effect; inconclusive means small, poorly fitted or top-dose-only effect, or another doubt; inactive means no such curve, though single readings can be large; an effect the other way counts as inactive or inconclusive.

What was measured:
[1] = qHTS of pediatric cancer cell lines to identify multiple opportunities for drug repurposing: Primary screen for TC32 cells (AID 1347089); further: nearly all actives have a fitted effect of over 60% in size; further: potency means the concentration at half of the fitted maximal effect
In short: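 TC32 cells, 500-1,000/well in growth medium, compound-treated 48 h at 37 °C; viability from CellTiter-Glo luminescence. Primary screen: MIPE 11-point (0.78 nM–46 µM final), NPC 8-point (0.59 nM–46 µM final); confirmatory at 11-point dilutions.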

[2] = qHTS of pediatric cancer cell lines to identify multiple opportunities for drug repurposing: Primary screen for DAOY cells (AID 1347090); further: nearly all actives have a fitted effect of over 55% in size; further: potency means the concentration at half of the fitted maximal effect
In short: (§1)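 Viability measured as metabolically active cells via CellTiter-Glo luminescence following 48 hours of compound exposure, 11-point dilutions in confirmatory testing. 500-1,000 cells/well plated 5 hours before dosing; controls were DMSO and 2.3 µM bortezomib.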

[3] = qHTS of pediatric cancer cell lines to identify multiple opportunities for drug repurposing: Primary screen for SJ-GBM2 cells (AID 1347091); further: potency means the concentration at half of the fitted maximal effect
In short: as §1

[4] = qHTS of pediatric cancer cell lines to identify multiple opportunities for drug repurposing: Primary screen for A673 cells (AID 1347092); further: nearly all actives have a fitted effect of over 45% in size; further: potency means the concentration at half of the fitted maximal effect
In short: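 A673 cells (500-1,000 cells/well) were treated 48 hours at 37 degrees C with compounds at 11-point (0.78 nM to 46 µM) or 8-point (0.59 nM to 46 µM) dilutions. Viability read by CellTiter-Glo luminescence; concentration-response curves fitted.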

[5] = qHTS of pediatric cancer cell lines to identify multiple opportunities for drug repurposing: Primary screen for SK-N-MC cells (AID 1347093); further: potency means the concentration at half of the fitted maximal effect
In short: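 Metabolically active cells were quantified by ATP-dependent luminescence (CellTiter-Glo, 15 min at room temperature) following 48 h treatment. Cells had been plated at 500-1,000 per well and settled for 5 h beforehand.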

[6] = qHTS of pediatric cancer cell lines to identify multiple opportunities for drug repurposing: Primary screen for BT-37 cells (AID 1347094); further: potency means the concentration at half of the fitted maximal effect
In short: (§2)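 ATP-based luminescence (CellTiter-Glo) quantifies viability after a 48-hour exposure. Compounds are dosed across 8 or 11 final concentrations; DMSO and 2.3 µM bortezomib serve as controls.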

[7] = qHTS of pediatric cancer cell lines to identify multiple opportunities for drug repurposing: Primary screen for NB-EBc1 cells (AID 1347095); further: potency means the concentration at half of the fitted maximal effect
In short: as §2

[8] = qHTS of pediatric cancer cell lines to identify multiple opportunities for drug repurposing: Primary screen for U-2 OS cells (AID 1347096); further: nearly all actives have a fitted effect of over 50% in size; further: potency means the concentration at half of the fitted maximal effect
In short: (§3)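 Viability after 48 h compound treatment at 37C, 500-1,000 cells/well, read as ATP luminescence with CellTiter-Glo. Primary screens used 11-point (MIPE, 0.78 nM-46 µM) or 8-point (NPC, 0.59 nM-46 µM) final concentrations; follow-up screens used 11-point dilutions.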

[9] = qHTS of pediatric cancer cell lines to identify multiple opportunities for drug repurposing: Primary screen for Saos-2 cells (AID 1347097); further: nearly all actives have a fitted effect of over 40% in size; further: potency means the concentration at half of the fitted maximal effect
In short: as §2

[10] = qHTS of pediatric cancer cell lines to identify multiple opportunities for drug repurposing: Primary screen for SK-N-SH cells (AID 1347098); further: nearly all actives have a fitted effect of over 65% in size; further: potency means the concentration at half of the fitted maximal effect
In short: (§4)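 Cells (500-1,000/well) rested 5 h, then received compounds for 48 h; metabolically active cells were measured by CellTiter-Glo luminescence. Final concentrations spanned up to 46 µM (MIPE, 11-point) or 0.59 nM-46 µM (NPC, 8-point) in primary screens, 11-point in follow-ups.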

[11] = qHTS of pediatric cancer cell lines to identify multiple opportunities for drug repurposing: Primary screen for LAN-5 cells (AID 1347100); further: potency means the concentration at half of the fitted maximal effect
In short: as §3

[12] = qHTS of pediatric cancer cell lines to identify multiple opportunities for drug repurposing: Primary screen for BT-12 cells (AID 1347101); further: nearly all actives have a fitted effect of over 25% in size; further: potency means the concentration at half of the fitted maximal effect
In short: as §4

[13] = qHTS of pediatric cancer cell lines to identify multiple opportunities for drug repurposing: Primary screen for Rh18 cells (AID 1347102); further: nearly all actives have a fitted effect of over 65% in size; further: potency means the concentration at half of the fitted maximal effect
In short: as §3

[14] = qHTS of pediatric cancer cell lines to identify multiple opportunities for drug repurposing: Primary screen for OHS-50 cells (AID 1347103); further: nearly all actives have a fitted effect of over 40% in size
In short: as §4

[15] = qHTS of pediatric cancer cell lines to identify multiple opportunities for drug repurposing: Primary screen for RD cells (AID 1347104); further: nearly all actives have a fitted effect of over 55% in size; further: potency means the concentration at half of the fitted maximal effect
In short: as §2

[16] = qHTS of pediatric cancer cell lines to identify multiple opportunities for drug repurposing: Primary screen for MG 63 (6-TG R) cells (AID 1347105); further: nearly all actives have a fitted effect of over 50% in size; further: potency means the concentration at half of the fitted maximal effect
In short: as §2

[17] = qHTS of pediatric cancer cell lines to identify multiple opportunities for drug repurposing: Primary screen for control Hh wild type fibroblast cells (AID 1347106);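 further: series mostly up to about 46 µM; a drop in luminescence marks cytotoxicity and a rise apparent proliferation; nearly all actives have a fitted effect of over 55% in size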
In short: as §3

[18] = qHTS of pediatric cancer cell lines to identify multiple opportunities for drug repurposing: Primary screen for Rh30 cells (AID 1347107); further: series mostly up to about 46 µM; nearly all actives have a fitted effect of over 75% in size
In short: as §3

[19] = qHTS of pediatric cancer cell lines to identify multiple opportunities for drug repurposing: Primary screen for Rh41 cells (AID 1347108); further: nearly all actives have a fitted effect of over 70% in size; further: potency means the concentration at half of the fitted maximal effect
In short: as §2

[20] = qHTS of pediatric cancer cell lines to identify multiple opportunities for drug repurposing: Primary screen for NB1643 cells (AID 1347099); further: nearly all actives have a fitted effect of over 50% in size; further: potency means the concentration at half of the fitted maximal effect
In short: as §2

Compound	Potency [1]	Potency [2]	Potency [3]	Potency [4]	Potency [5]	Potency [6]	Potency [7]	Potency [8]	Potency [9]	Potency [10]	Potency [11]	Potency [12]	Potency [13]	Potency [14]	Potency [15]	Potency [16]	Potency [17]	Potency [18]	Potency [19]	Potency [20]
Cc1cccc(C)c1NC1=NCCCS1	inactive	inactive	inactive	inactive	inactive	inactive	inactive	inactive	inactive	inactive	inactive	inactive	inactive	inactive	inactive	inactive	inactive	inactive	inactive	–
CN(C)CCN(C)CCc1ccc(Cl)c(Cl)c1	inactive	inactive	inactive	inactive	14.8 µM (active)	–	inactive	inactive	inactive	–	inactive	inactive	inactive	–	–	inactive	inactive	inactive	inactive	–
O=C(NC(O)C(Cl)(Cl)Cl)NC(O)C(Cl)(Cl)Cl (centres undefined)	inactive	inactive	inactive	inactive	inactive	inactive	inactive	inactive	inactive	–	inactive	inactive	inactive	inactive	inactive	inactive	inactive	inactive	inactive	inactive
CC(C)=CCOc1c2occc2cc2ccc(=O)oc12	inactive	inactive	inactive	inactive	inactive	inactive	inactive	inactive	–	inactive	inactive	–	inactive	–	inactive	inactive	inactive	inactive	inactive	inactive
N[C@@H](Cc1ccc(N(CCCl)CCCl)cc1)C(=O)O	20.8 µM (active)	16.8 µM (active) and 18.7 µM (active)	2.64 µM (active)	6.68 µM (active) and 5.9 µM (active)	2.99 µM (active) and 2.35 µM (active)	15.5 µM (active) and 15.3 µM (active)	3.76 µM (active) and 235 nM (active)	inactive	26.6 µM (active) and 16.6 µM (active)	–	5.96 µM (active) and 3.72 µM (active)	–	21.1 µM (active)	–	inactive	16.8 µM (active) and 18.7 µM (active)	inactive	inactive	–	9.44 µM (active) and 16.6 µM (active)
c1ccc(C2CC2)c(OCC2=NCCN2)c1	inactive	inactive	inactive	inactive	inactive	inactive	inactive	inactive	–	inactive	inactive	inactive	inactive	–	inactive	inactive	inactive	inactive	inactive	inactive
Fc1ccc(C(OCCN2CCN(CCCc3ccccc3)CC2)c2ccc(F)cc2)cc1	13.1 µM (active)	23.5 µM (active)	20.9 µM (active) and 16.8 µM (active)	14.8 µM (active)	9.35 µM (active) and 10.6 µM (active)	21.7 µM (active) and 24.6 µM (active)	23.7 µM (active)	23.5 µM (active)	14.8 µM (active) and 15 µM (active)	9.7 µM (active)	16.6 µM (active) and 8.41 µM (active)	21.7 µM (active) and 24.6 µM (active)	–	–	26.4 µM (active) and 23.7 µM (active)	21.1 µM (active)	inactive	–	20.9 µM (active)	13.2 µM (active)
COC1(CS(=O)c2ccccc2)CCN(CCc2c[nH]c3ccc(F)cc23)CC1 (centres undefined)	inactive	inactive	inactive	inactive	inactive	–	inactive	inactive	inactive	–	inactive	inactive	inactive	–	inactive	inactive	inactive	inactive	–	inactive
Cn1c(CCCC(=O)O)nc2cc(N(CCCl)CCCl)ccc21	inactive	–	inactive	inactive	26.4 µM (active)	–	2.64 µM (active)	inactive	inactive	inactive	–	inactive	inactive	–	inactive	inactive	inactive	inactive	inactive	18.7 µM (active)
Cc1sc2c(c1C)C(c1ccc(Cl)cc1)=N[C@@H](CC(=O)OC(C)(C)C)c1nnc(C)n1-2	–	–	2.64 µM (active)	0.469 µM (active)	0.118 µM (active)	1.37 µM (active)	4.18 µM (active)	–	1.48 µM (active)	2.41 µM (active)	590 nM (active)	–	0.935 µM (active)	–	590 nM (active)	–	–	–	0.743 µM (active)	5.9 µM (active)
COC[C@@H](NC(C)=O)C(=O)NCc1ccccc1	inactive	inactive	inactive	inactive	–	inactive	inactive	inactive	inactive	inactive	inactive	inactive	inactive	–	inactive	inactive	inactive	inactive	inactive	–
CCC(=O)C(CC(C)N(C)C)(c1ccccc1)c1ccccc1 (centres undefined)	inactive	34.7 µM (active)	inactive	–	–	–	inactive	inactive	–	–	inactive	–	inactive	–	–	–	inactive	inactive	–	inactive
CNC(=O)N1N=C(c2ccc(N)cc2)c2cc3c(cc2CC1C)OCO3 (centres undefined)	–	–	inactive	–	9.35 µM (active)	–	–	inactive	–	–	5900 nM (active)	–	–	–	–	–	inactive	inactive	–	–
Cc1cc(SCc2sc(-c3ccc(C(F)(F)F)c(F)c3)nc2C)ccc1OCC(=O)O	inactive	inactive	–	inactive	–	–	–	inactive	–	–	inactive	inactive	inactive	–	inactive	inactive	inactive	inactive	inactive	inactive
O=C(O)C(=O)c1cn(Cc2ccccc2)c2ccc(-c3ccc(OC(F)(F)F)cc3)cc12	inactive	–	–	inactive	–	inactive	–	inactive	23.5 µM (active)	inactive	inactive	inactive	inactive	–	–	inactive	inactive	inactive	–	23.5 µM (active)
